# In the OligoGym collection:
# Target: SNRNP200
# Test: pooled miR-30 sensor sort-seq; sequence = guide strand
# Settings: shRNA
# Also: reference of the scale not given here.
row,Sequence,sensor-assay potency score (higher = more potent)
1,TTCACTAGCACATGGTATCTGG,-0.256
2,TACTTGACCAGATTGTTCTTGT,0.676
3,TTCTTGAAGAAATCCTTCTTGG,-0.674
4,TATCTTGGTAAAGACTCTCAAA,-1.23
5,TTTCATTCTTTAGAACAGCTAG,0.0872
6,TTGTTCTCAATGGTCTTGGTGA,-0.0384
7,AATATCGCTCGCATCAACCGGC,0.041
8,TGCACTGACAACTCCAACTTGG,-0.38
9,TTGAACTCAGAGGACAATGAGA,-0.903
10,TACAGTGTTAAACACCTGGGTC,-1.05
11,TGTAATGAGGTGCTCGTCCTGG,-0.352
12,TTGCAGAAGAACGTTGATCTTA,-0.0878

# Target: SNRNP70
# Test: as above
# Settings: shRNA
row,Sequence,sensor-assay potency score (higher = more potent)
1,TTGATAGGTCCGTACACCTCAA,-0.456
2,TAAGCTCTGTCTCCACTTCTTG,-0.943
3,TCCTCTTCTGGTACCACCGAGG,-1.82
4,TTCATGTGGCAGTTTCTCCAGG,-0.18
5,TTTGATAGGTCCGTACACCTCA,0.253
6,TATTCTTTTGATAGGTCCGTAC,-0.682
7,TAGCGGGAGGTGTCATCGCGGC,-0.939
8,TTGCTGTCGCCGCTCAATCTTT,-1.5
9,TTAAGCTCTGTCTCCACTTCTT,-0.388
